10 compounds from PubChem BioAssay (NCATS) can be followed below.

Test [1] can be described thus: qHTS profiling of the MIPE4 collection as inhibitors of Plasmodium falciparum (DD2) proliferation (AID 743345; call rule not given here). To be noted: P. falciparum Dd2 in erythrocytes, SYBR Green DNA, 72 h; at 28.5 µM (top of the series) unless noted. The method, boiled down: (§1)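 Erythrocytes infected with P. falciparum (0.3% parasitemia, 2.5% hematocrit) incubated with compounds 72 h at 37 C, 5% CO2. Lysis with saponin/Triton buffer containing SYBR Green I, overnight at room temperature in the dark; DNA fluorescence (485/535 nm) normalised to 0.29 uM artemisinin and DMSO.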
(In general: Quantitative high-throughput screening tests each substance at several concentrations.)

Test [2] can be described thus: qHTS profiling of the MIPE4 collection as inhibitors of Plasmodium falciparum (DD2) proliferation (Rep 2) (AID 743346; call rule not given here). To be noted: P. falciparum Dd2 in erythrocytes, SYBR Green DNA, 72 h; at 28.5 µM (top of the series) unless noted. The method, boiled down: as §1
The nature of test [3]: qHTS profiling of the MIPE4 collection as inhibitors of Plasmodium falciparum (HB3) proliferation (AID 743347; call rule not given here;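 further: plate controls were DMSO vehicle wells for no effect and artemisinin wells for full effect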). To be noted: P. falciparum HB3 in erythrocytes, SYBR Green DNA, 72 h; at 28.5 µM (top of the series) unless noted. The method, boiled down: as §1
Test [4] in a line: High-throughput drug toxicity screening in the BPDCN cell line Gen2.2 (AID 1224824; call rule not given here;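 further: cells exposed to compounds for 48 h before reading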). To be noted: Gen2.2 BPDCN cells; at 45.8 µM (top of the series) unless noted. The method, boiled down: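 CellTiter-Glo luminescence after 48 h compound exposure of Gen2.2 cells; percent activity set with DMSO as 100% and bortezomib (9.2 uM final) as 0%. Cells seeded at 500 per well, RPMI + 10% FBS, 37 °C.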

Test [5] is described as follows: High-throughput drug toxicity screening in the BPDCN cell line Cal-1 (AID 1224825; call rule not given here). To be noted: Cal-1 BPDCN cell viability, qHTS; at 45.8 µM (top of the series) unless noted. The method, boiled down: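 500 Cal-1 cells/well, RPMI + glutamine + 10% FBS (phenol red-free); cpd added by pin tool; 48 h, 37C, 5% CO2; CTG 15 min RT, lumi read. Normalised: DMSO 100%, bortezomib 9.2 uM 0%.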

A short description of test [6]: qHTS assay for measurement of the activity of small molecule inhibitors on Zika virus induced Caspase-3 activity in human iPSC derived neural progenitor cells (hNPCs) (AID 1224857). Further: % of control where 0% means no effect; nearly all actives have a fitted effect of over 65% in size. The method, boiled down: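 After overnight (16–20 h) culture at 350 cells/well, hNPCs get compound, then ZIKV 2 FFU/cell one hour later. Six hours on, Caspase-Glo 3/7 is added and luminescence measured.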

Test [7] is described as follows: qHTS Screen of the MIPE 4.0 Collection Against Ewings Sarcoma (RDES) (AID 1259252). Further: nearly all actives have a fitted effect of over 35% in size. Further: potency means the concentration at half of the fitted maximal effect. The method, boiled down:
(§2)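 CellTiter-Glo luminescence after 48 h compound exposure (titration) gave viability; percent activity used DMSO-treated cells as no inhibition and medium-only wells as full inhibition. Cells grown in RPMI/5% FBS, dosed 4 h post-seeding.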

A short description of test [8]: qHTS Screen of the MIPE 4.0 Collection Against Ewings Sarcoma (EW8) (AID 1259255). Further: nearly all actives have a fitted effect of over 35% in size. Further: potency means the concentration at half of the fitted maximal effect.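 On viability: 100% = DMSO-treated cells and 0% = medium-only wells without cells.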 The method in brief:
as §2

The nature of test [9]: qHTS Screen of the MIPE 4.0 Collection Against Ewings Sarcoma (TC32) (AID 1259256). Further: nearly all actives have a fitted effect of over 45% in size. Further: potency means the concentration at half of the fitted maximal effect. The method, boiled down: as §2
Test [10] is described as follows: qHTS assay to identify small molecule inhibitors of chordoma cells - UCH-1 (AID 1259355). Further: on the % scale 0 is the no-effect control and ±100 the full control effect; nearly all actives have a fitted effect of over 55% in size. The method in brief: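 Seed 800 cells per well; incubate overnight at 37 C, 5% CO2. Add test compounds (15 concentrations), then the auranofin–topoisomerase-agent combination. Incubate 48hr, add CellTiter-Glo, wait 30min, read luminescence.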
Test [11] is described as follows: qHTS assay to identify small molecule inhibitors of chordoma cells - UCH-2 (AID 1259356). Further: on the % scale 0 is the no-effect control and ±100 the full control effect.
Test [12] is described as follows: qHTS Screen of the MIPE 4.0 Collection Against Ewings Sarcoma (TC71) (AID 1259253). Further: nearly all actives have a fitted effect of over 40% in size. Further: potency means the concentration at half of the fitted maximal effect. The method in brief:
as §2

Test [13] is described as follows: P-glycoprotein substrates identified in KB-3-1 adenocarcinoma cell line, qHTS therapeutic library screen (AID 1346986). Further: nearly all actives have a fitted effect of over 60% in size. The method, boiled down: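 Cells seeded 500/well in DMEM/10% FCS; compounds pinned in dose-response; 72 h incubation; CellTiter-Glo added, 5 min, luminescence. KB-8-5-11 run ±tariquidar to test reversal of P-gp resistance.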
The nature of test [14]: qHTS assay for measurement of the activity of small molecule inhibitors on Zika virus induced Caspase-3 activity in human astrocytoma cells (AID 1224859).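 Further: plate controls were ZIKV-infected untreated cells for no effect and uninfected cells for full effect.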 The method, boiled down: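 Inhibition of Zika-induced caspase-3/7 activity: SNB-19 cells, 1 h compound pretreatment, ZIKV 2 FFU/cell for 6 h at 37 C, Caspase-Glo luminescence read-out.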
Test [15] is described as follows: Identifying Small Molecule Inhibitors of Pancreatic Cancer Stem Cells (A2780, Spheroid) (AID 1259357).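 Further: potency means the concentration at half of the fitted maximal effect; compound exposure lasted 48 h before the ATP luminescence read.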 To be noted: Potency: A2780 spheroid viability. The method in brief:
(§3)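 Pre-formed 14-day tumor spheroids or adherent cells dosed and incubated 48 h, 37C, 5% CO2. Viability assessed by CellTiter-Glo.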

The nature of test [16]: Identifying Small Molecule Inhibitors of Pancreatic Cancer Stem Cells (SN12C, Adherent) (AID 1259358).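 Further: potency means the concentration at half of the fitted maximal effect; cell survival measured after 48 h of compound exposure.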 The method, boiled down:
(§4)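 Cytotoxicity read by CellTiter-Glo luminescence after 48 h compound exposure at 37C; percent activity scaled between DMSO-treated cells and cell-free wells. Spheroid formats used cells pre-formed 14 days in stem cell media on hydrogel.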

Test [17] is described as follows: Identifying Small Molecule Inhibitors of Pancreatic Cancer Stem Cells (Panc1, Spheroid) (AID 1259359).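 Further: potency means the concentration at half of the fitted maximal effect; compound exposure lasted 48 h before reading.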 To be noted: Panc1 spheroid cancer stem cell viability. The method in brief:
(§5)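 Spheroids grown 14 days in stem cell media on hydrogel-coated nonadherent plates; 2D lines seeded directly. Compounds added after 4 h attachment, 48 h at 37C, 5% CO2; CellTiter-Glo luminescence normalized to DMSO (no inhibition) and no-cell wells (full inhibition).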

The nature of test [18]: Identifying Small Molecule Inhibitors of Pancreatic Cancer Stem Cells (SN12C, Spheroid) (AID 1259360). Further: potency means the concentration at half of the fitted maximal effect.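 On viability (% of control): 100% = DMSO-treated cells and 0% = wells without cells.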 To be noted: Potency: SN12C spheroid viability. The method, boiled down: as §3
A short description of test [19]: Identifying Small Molecule Inhibitors of Pancreatic Cancer Stem Cells (A278, Adherent) (AID 1259361). Further: nearly all actives have a fitted effect of over 35% in size. The method, boiled down:
as §4

Test [20] is described as follows: Identifying Small Molecule Inhibitors of Pancreatic Cancer Stem Cells (Panc1, Adherent) (AID 1259362). Further: potency means the concentration at half of the fitted maximal effect. To be noted: Potency: viability. The method in brief:
as §5

Records with an inconclusive call do not appear. Calls of active or inactive are those of the source. Unless noted, the call rests on the fitted dose curve; in most records, active means well fitted curve in the direction sought with a large enough effect; inconclusive means small, poorly fitted or top-dose-only effect, or another doubt; inactive means no such curve, though single readings can be large; an effect the other way counts as inactive or inconclusive.

For `N=C(N)c1ccc2cc(OC(=O)c3ccc(N=C(N)N)cc3)ccc2c1`, the parasite growth remaining, % of DMSO control (lower = more inhibition) in test [1] came out at 9.8%. In addition, the parasite growth, % of control (lower = inhibition) in [2] amounted to 14%. In [3], this compound returned a growth, % of control of 12.8%. Further, the cell viability, % of control (lower = more cytotoxic) in [4] came out at 175%. In addition, in [5], the viability (% of control) stood at 102%. In addition, the Potency result in [6], in [7], in test [8], in test [9], in test [10] and in test [11] was “inactive” throughout.

Consider `O=C1c2ccccc2-c2n[nH]c3cccc1c23`, for which, in [1], the parasite growth remaining, % of DMSO control (lower = more inhibition) was 93%. In addition, the parasite growth, % of control (lower = inhibition) in test [2] was determined as 87%. This compound also returned a growth, % of control in [3] of 85.2%. Further, in test [4], the cell viability, % of control (lower = more cytotoxic) came out at 84.7%. Moreover, the viability (% of control) in test [5] turned out to be 3.95%. The Potency result in test [6], in test [10] and in [11] was “inactive” in each case. Also, in [9], the Potency is 18.7 µM (active).

Take `CN(C)CCc1c[nH]c2ccc(Cn3cncn3)cc12`: the parasite growth remaining, % of DMSO control (lower = more inhibition) in test [1] was determined as 102%. In addition, the parasite growth, % of control (lower = inhibition) in test [2] came out at 62.6%. The compound further gave a growth, % of control in test [3] of 99.9%. The cell viability, % of control (lower = more cytotoxic) in test [4] came to 102%. Further, the viability (% of control) in test [5] amounted to 54.2%. Moreover, the Potency entry in test [6], in [7], in [12], in test [8], in [9] and in [10] was “inactive” throughout. Besides, the Potency entry in test [11] and in [13] was “inactive” throughout.

With `COCCCN1CCC(NC(=O)c2cc(Cl)c(N)c3c2OCC3)CC1`, the parasite growth remaining, % of DMSO control (lower = more inhibition) in test [1] was 51.1%. Further, the parasite growth, % of control (lower = inhibition) in test [2] was 38%. The compound further registered a growth, % of control in test [3] of 15.7%. For the same compound, the cell viability, % of control (lower = more cytotoxic) in test [4] was determined as 418%. In [5], the viability (% of control) was 76.6%. Also, the Potency result in test [6] and in test [14] was “inactive” in each case.

Turning to `C[C@@H](c1ncncc1F)[C@](O)(Cn1cncn1)c1ccc(F)cc1F`, in [4], the cell viability, % of control (lower = more cytotoxic) amounted to 56.5%. In test [5], the viability (% of control) worked out at 55.6%. In addition, the Potency result in test [6], in [7], in test [12] and in test [9] was “inactive” in each case.

`CCN(CC)CCOc1ccc(Nc2ncc3cc(-c4c(Cl)cccc4Cl)c(=O)n(C)c3n2)cc1`: the parasite growth remaining, % of DMSO control (lower = more inhibition) in [1] stood at 8.57%. The parasite growth, % of control (lower = inhibition) in test [2] was determined as 10.6%. The compound further had a growth, % of control in [3] of 4.26%. For the same compound, in [4], the cell viability, % of control (lower = more cytotoxic) stood at 4.53%. Also, the viability (% of control) in [5] came to 2.59%. The Potency entry in [6] was “inactive”. The Potency was 1.87 µM (active) in test [7]; 3.32 µM (active) in test [12]; 0.235 µM (active) in [8]; 2.64 µM (active) in test [9]; 13.2 µM (active) in test [15]; 0.662 µM (active) in [16]. Further, the Potency in test [17] is 1.05 µM (active); in test [18] it was 16.6 µM (active); in test [20], 0.296 µM (active). Also, the IC50 (viability decrease) in test [19] is 1.48 µM (active).

Take `Cc1ccc(Nc2nccc(N(C)c3ccc4c(C)n(C)nc4c3)n2)cc1S(N)(=O)=O`: in [4], the cell viability, % of control (lower = more cytotoxic) worked out at 355%. In test [5], the viability (% of control) came out at 62.5%. The Potency result in test [6], in [8], in [9] and in test [18] was “inactive” each time. In addition, the Potency in test [7] is 11.8 µM (active); in test [16], 18.7 µM (active).

For `O=C(NCC1CCCCN1)c1cc(OCC(F)(F)F)ccc1OCC(F)(F)F` (stereo not given), the cell viability, % of control (lower = more cytotoxic) in [4] stood at 42.6%. The viability (% of control) in test [5] worked out at 12.9%. The Potency result in test [6], in test [8] and in test [11] was “inactive” in each case.

Consider `Nc1nc(Cl)nc2c1ncn2[C@H]1C[C@H](O)[C@@H](CO)O1`, for which the parasite growth remaining, % of DMSO control (lower = more inhibition) in [1] was found to be 90.9%. Also, in test [2], the parasite growth, % of control (lower = inhibition) was 114%. In addition, in [3], the growth, % of control was determined as 103%. For the same compound, the cell viability, % of control (lower = more cytotoxic) in test [4] came to 93.3%. Moreover, the viability (% of control) in test [5] was found to be 12%. Besides, the Potency entry in test [6], in [10] and in test [11] was “inactive” each time. Moreover, the Potency is 0.235 µM (active) in test [7], 0.372 µM (active) in [12], 0.372 µM (active) in test [8] and 0.296 µM (active) in [9]. Further, the IC50 (viability decrease) in test [19] was 0.0959 µM (active).

As for `Cc1ccc(C(=O)c2cc(O)c(O)c([N+](=O)[O-])c2)cc1`, the parasite growth remaining, % of DMSO control (lower = more inhibition) in test [1] came out at 93.6%. For the same compound, the parasite growth, % of control (lower = inhibition) in [2] is 82.4%. Further, the growth, % of control in test [3] turned out to be 92.8%. Further, the cell viability, % of control (lower = more cytotoxic) in test [4] came out at 52.4%. For the same compound, the viability (% of control) in [5] was 73.3%. In addition, the Potency entry in test [6] and in test [14] was “inactive” throughout.
